“And” between values parts separate entries of the source, which are not always exact repeats. Equal values may be shown once. Hit rate of the full screen: of about 5,500 compounds, about 2,000 (36%) were called active. Roughly 18% stayed inconclusive and do not appear here. Cut-off read from the data, not from the text of the source: active = normalized growth mostly below about 0.91 (no sharp cut-off); inconclusive = no clear call, values can overlap the other calls; inactive = mostly above about 0.92. Some of the results follow.
Assay: chemical genetic growth profiling, strain panel (AID 1159580);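 note: tested at 20 µM; growth read once vehicle control cultures reached saturation at 30 °C; 1 = growth at the plate median or of vehicle wells; lower values mean less growth of the strain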
Conditions: growth OD
[1] = S. cerevisiae deletion strains, locus YAL013W, strain DEP1, active compounds read low
[2] = S. cerevisiae deletion strains, locus YDR150W, strain NUM1, active compounds read low
[3] = S. cerevisiae deletion strains, locus YMR307W, strain GAS1, active compounds read low
[4] = S. cerevisiae deletion strains, locus YNL128W, strain TEP1, active compounds read low
[5] = S. cerevisiae deletion strains, locus YNL153C, strain GIM3, active compounds read low
[6] = S. cerevisiae deletion strains, locus YPL055C, strain LGE1, active compounds read low

Measured: normalized growth

CCN1C(=O)C=CC1=O
inactive: [1] 1.04 | S. cerevisiae deletion strains, locus YAL040C, strain CLN3, active compounds read low 1 | S. cerevisiae deletion strains, locus YCL061C, strain MRC1 (second series), active compounds read low 1.01 | [2] 1.01 | S. cerevisiae deletion strains, locus YDR363W, strain ESC2, active compounds read low 0.992 | S. cerevisiae deletion strains, locus YER002W, strain NOP16, active compounds read low 1 | [3] 1.02 | [4] 1.03 | [5] 1.02 | S. cerevisiae deletion strains, locus YNL175C, strain NOP13, active compounds read low 1.01 | S. cerevisiae deletion strains, locus YNL197C, strain WHI3, active compounds read low 1.01 | S. cerevisiae deletion strains, locus YNL224C, strain SQS1, active compounds read low 1 | S. cerevisiae deletion strains, locus YOR083W, strain WHI5 (second series), active compounds read low 1.07 | [6] 1.09

C[C@@]12C(=O)OC(=O)[C@]1(C)C1CCC2O1
inactive: [1] 0.966 | S. cerevisiae deletion strains, locus YDL035C, strain GPR1, active compounds read low 0.919 | S. cerevisiae deletion strains, locus YDL101C, strain DUN1, active compounds read low 0.971 | S. cerevisiae deletion strains, locus YDL134C, strain PPH21, active compounds read low 0.939 | [2] 0.926 | S. cerevisiae deletion strains, locus YER110C, active compounds read low 0.902 | S. cerevisiae deletion strains, locus YGL248W, strain PDE1, active compounds read low 0.932 | S. cerevisiae deletion strains, locus YGR078C, strain PAC10, active compounds read low 0.869 | S. cerevisiae deletion strains, locus YGR229C, strain SMI1, active compounds read low 1.02 | S. cerevisiae deletion strains, locus YGR252W, strain gcn5, active compounds read low 0.848 | S. cerevisiae deletion strains, locus YIL066C, strain RNR3, active compounds read low 0.924 | S. cerevisiae deletion strains, locus YIL073C, strain SPO22, active compounds read low 0.968 | S. cerevisiae deletion strains, locus YJL134W, strain LCB3, active compounds read low 0.929 | S. cerevisiae deletion strains, locus YJL187C, strain SWE1 (second series), active compounds read low 0.895 | S. cerevisiae deletion strains, locus YJR043C, strain POL32, active compounds read low 0.862 | S. cerevisiae deletion strains, locus YJR075W, strain HOC1, active compounds read low 0.964 | S. cerevisiae deletion strains, locus YKL190W, strain CNB1, active compounds read low 0.94 | S. cerevisiae deletion strains, locus YLR039C, strain RIC1, active compounds read low 0.918 | S. cerevisiae deletion strains, locus YLR058C, strain SHM2, active compounds read low 0.931 | S. cerevisiae deletion strains, locus YLR262C, strain YPT6, active compounds read low 1 | S. cerevisiae deletion strains, locus YLR330W, strain CHS5, active compounds read low 0.923 | S. cerevisiae deletion strains, locus YLR342W, strain FKS1 (second series), active compounds read low 1.11 | S. cerevisiae deletion strains, locus YLR418C, strain cdc73, active compounds read low 0.949 | [3] 1.13 | [4] 0.944 | S. cerevisiae deletion strains, locus YNL233W, strain BNI4, active compounds read low 0.923 | S. cerevisiae deletion strains, locus YNL307C, strain MCK1, active compounds read low 0.922 | S. cerevisiae deletion strains, locus YOL006C, strain TOP1, active compounds read low 0.835 | S. cerevisiae deletion strains, locus YOL012C, strain htz1 0.4 | S. cerevisiae deletion strains, locus YOR061W, strain CKA2, active compounds read low 0.905 | S. cerevisiae deletion strains, locus YOR184W, strain ser1, active compounds read low 0.939 | S. cerevisiae deletion strains, locus YPL241C, strain CIN2, active compounds read low 0.932 | S. cerevisiae strains, strain wild type, active compounds read low 0.94
active: S. cerevisiae deletion strains, locus YBR021W, strain FUR4, active compounds read low 0.808 | S. cerevisiae deletion strains, locus YBR229C, strain ROT2, active compounds read low 0.913 | S. cerevisiae deletion strains, locus YCL029C, strain bik1, active compounds read low 0.685 | S. cerevisiae deletion strains, locus YDL074C, strain BRE1, active compounds read low 0.662 | S. cerevisiae deletion strains, locus YDL185W, strain tfp1, active compounds read low 0.106 | S. cerevisiae deletion strains, locus YDL192W, strain arf1, active compounds read low 0.87 | S. cerevisiae deletion strains, locus YDR101C, strain arx1, active compounds read low 0.715 | S. cerevisiae deletion strains, locus YDR162C, strain NBP2, active compounds read low 0.824 | S. cerevisiae deletion strains, locus YDR318W, strain mcm21, active compounds read low 0.681 | S. cerevisiae deletion strains, locus YDR388W, active compounds read low 0.85 | S. cerevisiae deletion strains, locus YDR502C, strain sam2, active compounds read low 0.826 | S. cerevisiae deletion strains, locus YEL061C, strain CIN8, active compounds read low 0.91 | S. cerevisiae deletion strains, locus YER155C, strain BEM2, active compounds read low 0.887 | S. cerevisiae deletion strains, locus YER167W, strain BCK2, active compounds read low 0.895 | S. cerevisiae deletion strains, locus YGL078C, strain dbp3, active compounds read low 0.15 | S. cerevisiae deletion strains, locus YGL086W, strain mad1, active compounds read low 0.911 | S. cerevisiae deletion strains, locus YGR135W, strain pre9, active compounds read low 0.785 | S. cerevisiae deletion strains, locus YHR030C, strain SLT2, active compounds read low 0.0503 and 0.0957 | S. cerevisiae deletion strains, locus YHR079C, strain IRE1 (second series), active compounds read low 0.782 | S. cerevisiae deletion strains, locus YHR079C, strain IRE1, active compounds read low 0.173 | S. cerevisiae deletion strains, locus YHR094C, strain hxt1, active compounds read low 0.861 | S. cerevisiae deletion strains, locus YHR129C, strain ARP1, active compounds read low 0.877 | S. cerevisiae deletion strains, locus YHR200W, strain rpn10, active compounds read low 0.82 | S. cerevisiae deletion strains, locus YIL125W, strain kgd1, active compounds read low 0.23 | S. cerevisiae deletion strains, locus YIR030C, strain dcg1, active compounds read low 0.869 | S. cerevisiae deletion strains, locus YJL095W, strain BCK1, active compounds read low 0.0568 and 0.105 | S. cerevisiae deletion strains, locus YJL168C, strain set2, active compounds read low 0.798 | S. cerevisiae deletion strains, locus YJR066W, strain TOR1, active compounds read low 0.049 | S. cerevisiae deletion strains, locus YKL009W, strain mrt4, active compounds read low 0.169 | S. cerevisiae deletion strains, locus YKL068W, active compounds read low 0.288 | S. cerevisiae deletion strains, locus YKL085W, strain MDH1 (second series), active compounds read low 0.17 | S. cerevisiae deletion strains, locus YKL085W, strain MDH1, active compounds read low 0.17 | S. cerevisiae deletion strains, locus YKR001C, strain vps1, active compounds read low 0.658 | S. cerevisiae deletion strains, locus YLR102C, strain apc9, active compounds read low 0.833 | S. cerevisiae deletion strains, locus YLR113W, strain HOG1, active compounds read low 0.182 | S. cerevisiae deletion strains, locus YLR268W, strain sec22, active compounds read low 0.78 | S. cerevisiae deletion strains, locus YLR371W, strain rom2, active compounds read low 0.879 | S. cerevisiae deletion strains, locus YML016C, strain PPZ1, active compounds read low 0.91 | S. cerevisiae deletion strains, locus YML032C, strain rad52, active compounds read low 0.69 | S. cerevisiae deletion strains, locus YML124C, strain tub3, active compounds read low 0.853 | S. cerevisiae deletion strains, locus YMR078C, strain ctf18, active compounds read low 0.753 | S. cerevisiae deletion strains, locus YMR223W, strain ubp8, active compounds read low 0.8 | S. cerevisiae deletion strains, locus YMR263W, strain SAP30, active compounds read low 0.877 | S. cerevisiae deletion strains, locus YNL067W, strain RPL9B, active compounds read low 0.841 | [5] 0.671 | S. cerevisiae deletion strains, locus YNL183C, strain NPR1, active compounds read low 0.0569 | S. cerevisiae deletion strains, locus YNL250W, strain rad50, active compounds read low 0.144 | S. cerevisiae deletion strains, locus YNL271C, strain bni1, active compounds read low 0.521 | S. cerevisiae deletion strains, locus YNL298W, strain CLA4, active compounds read low 0.162 | S. cerevisiae deletion strains, locus YNL322C, strain KRE1, active compounds read low 0.923 | S. cerevisiae deletion strains, locus YNR052C, strain pop2, active compounds read low 0.791 | S. cerevisiae deletion strains, locus YOL147C, strain pex11, active compounds read low 0.825 | S. cerevisiae deletion strains, locus YOR069W, strain VPS5, active compounds read low 0.917 | S. cerevisiae deletion strains, locus YOR136W, strain idh2, active compounds read low 0.906 | S. cerevisiae deletion strains, locus YOR144C, strain elg1, active compounds read low 0.703 | S. cerevisiae deletion strains, locus YOR231W, strain MKK1, active compounds read low 0.147 | S. cerevisiae deletion strains, locus YOR316C, strain cot1, active compounds read low 0.854 | [6] 0.601 | S. cerevisiae deletion strains, locus YPL256C, strain CLN2, active compounds read low 0.167 | S. cerevisiae deletion strains, locus YPR119W, strain clb2, active compounds read low 0.861 | S. cerevisiae deletion strains, locus YPR141C, strain kar3, active compounds read low 0.113 | S. cerevisiae deletion strains, locus YPR163C, strain tif3, active compounds read low 0.585 | S. cerevisiae deletion strains, locus YPR167C, strain met16, active compounds read low 0.786 | S. cerevisiae deletion strains, strain wtn01, active compounds read low 0.834
